Assay outcomes deposited in PubChem BioAssay by Broad Institute.
Tgondii IFNg: T. gondii growth inhibition under IFN-gamma; AID 1259416; actives 3.8% (n = 69,000); Toxoplasma gondii growth in IFN-gamma-treated host cells; stronger effect = lower value; activity change, negative = inhibition, % (concentration not given with the values); in the data active means activity change below about -70%, passing the limit was not always enough;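 further: host cells are HeLa cells infected with Toxoplasma gondii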
Starred values were filed as active, the others as inactive; i = inactive; ! = a repeat was not active. The full list was thinned out, with hits kept by preference.

SMILES	Tgondii IFNg
Cn1cccc1CN1CCC2(CCCN(Cc3ccccn3)C2)C1 (stereo not drawn)	-5
O=C(NC(=S)Nc1cc(C(F)(F)F)cc(C(F)(F)F)c1)Oc1ccccc1	-98*
CN(C)C(=O)Oc1c(-c2ccccc2)cn(Cc2ccccc2)c(=O)c1-c1ccccc1	-84*
CC(C)(C)CN1CC2CN(C(=O)CCc3cccnc3)CC2C1 (stereo not drawn)	15
Cc1ccc(N2CCO[C@@H]3CN(CCO)CC[C@H]3C2)nn1	-1
COc1cc2c3cc1Oc1cc(ccc1O)C[C@@H]1c4c(cc(OC)c(O)c4Oc4ccc(cc4)C[C@H]3N(C)CC2)CCN1C	-94*
Cc1nnc([C@@H]2CCO[C@H]3CCN(Cc4ccccn4)C[C@H]32)o1	2
Cc1cc(CN2CCO[C@@H]3[C@H]2CC[C@H]3OCC(C)C)no1	-8
Clc1ccc(C23CNCC2C3)cc1Cl (stereo not drawn)	15
c1cncc(C2CCCN2)c1 (stereo not drawn)	13
CCO[C@H]1CC[C@@H]2[C@H]1OCCN2Cc1cc(C)on1	-81*
Oc1ccc(CN2CCN(Cc3cccc(F)c3)CC2)c(Cl)c1	-21
O=C1CC[C@@]2(O)[C@H]3Cc4ccc(O)c5c4[C@@]2(CCN3CC2CC2)[C@H]1O5	-8
CCN1CCC2(COCc3cnc(NCC4CC4)nc32)C1 (stereo not drawn)	146
CN1CCc2cc(O)cc3c2[C@H]1Cc1ccc(O)c(O)c1-3	-6
CC(C)N(C)CC1CCC2(CCNCC2)CO1 (stereo not drawn)	-26
CN(C)c1cccc(C2CCCNC2)n1 (stereo not drawn)	2
C[C@]12[C@H](O)CC3C(CC[C@@H]4C[C@@H](O)CC[C@]34C)[C@@]1(O)CC[C@@H]2C1=CC(=O)OC1 (stereo partly drawn)	-79*
O=C(COc1cccnc1)NC1CCN(CC2(c3ccc(Cl)cc3)CCC2)CC1	-19
COCCNC(=O)[C@@H]1CCO[C@@H]2CCN(Cc3cc(C)on3)C[C@H]21	-21
CC(=O)Nc1ccc(NC(=O)c2cc3cccnc3n(Cc3ccccc3F)c2=O)cc1	83
COc1ccc2c(c1)C1(CCN(C(=O)c3nn(C)c4ccccc34)CC1)CC2CC(=O)O (stereo not drawn)	-74*
CCc1ccccc1NC(=O)c1cc2cccnc2n(Cc2ccccc2)c1=O	51
CN1C[C@H]2COC[C@H](CC(=O)Nc3cccnc3)[C@H]2C1	-10
CC12CC[C@H]3[C@@H](CCC4(O)C[C@H](O)CCC34/C=N/NC(=O)Cc3ccccc3)C1(O)CCC2C1=CC(=O)OC1 (stereo partly drawn)	-10
SMILES	Tgondii IFNg
Cc1ccccc1CNC(=O)c1c(O)c2cccnc2n(Cc2ccccc2)c1=O	-119*
CN(C)[C@H]1CN(C(=O)Cc2ccccn2)C[C@H]2CCCO[C@H]21	2
FC1(F)CCN(Cc2cccs2)CC12CCN(c1ncccn1)C2 (stereo not drawn)	-2
CCCCCN1CC2CN(C(=O)Cc3ccc(Cl)cc3)CC21 (stereo not drawn)	-7
Cc1cccc(-c2ncc(CN3C[C@H]4CC[C@H]3C4)cn2)c1	9
COc1cc(C)c(-c2nccn2C(C)c2ccc(C)nc2)cc1C (stereo not drawn)	-14
COCCNC(=O)c1cc2cccnc2n(Cc2ccccc2)c1=O	18
Cc1cc(NC(=O)c2cc3cccnc3n(Cc3ccc(F)cc3)c2=O)ccc1Br	44
Cc1cnc(N2CCCC3(CCCN3Cc3cccnc3)C2)nc1 (stereo not drawn)	-14
COC(=O)CN1CN(c2ccccc2)C2(CCN(Cc3ccc4ccccc4c3)CC2)C1=O	-8
O=C1NC2(CCNCC2)CC1c1ccncc1 (stereo not drawn)	-1
CCCN(CCC)C1CCc2ccc(O)cc2C1 (stereo not drawn)	-76*!
O=C(CCC1C(=O)NC(=O)NC1=O)Nc1ccc(Oc2ccc(F)cc2)cc1	10
Cc1ccc(N2CCC[C@@]3(C(=O)O)CN(C(C)C)C[C@H]3C2)nn1	172
Cc1noc(C)c1CN1CC2CNC(C2)C1 (stereo not drawn)	0
c1nc(NCC2CC2)nc2c1COCC21CCN(CC2CC2)C1 (stereo not drawn)	-2
c1ccc(CN2CCOC3(CCN(c4ncccn4)CC3)C2)cc1	1
Cc1cccc(C(C(=O)NCCc2cnc[nH]2)N(C)C)c1 (stereo not drawn)	8
CC(=O)O[C@H]1C(=O)[C@@]2(C)C([C@H](OC(=O)c3ccccc3)[C@]3(O)C[C@H](O)C(C)=C1C3(C)C)[C@]1(OC(C)=O)CO[C@@H]1C[C@@H]2O (stereo partly drawn)	-74*
C[C@@H]1CN2CCCC2CN1Cc1ccnc(N2CCCC2)n1 (stereo partly drawn)	1
O=C(c1ccoc1)N1CC[C@@H]2OCCN(Cc3ccncc3)[C@@H]2C1	4
CCN1CC[C@@H]2[C@H]1CCN2Cc1cnn(C)c1	0
C[C@]12CCC(=O)C=C1CCC1C2CC[C@@]2(C)C1CC[C@@H]2O (stereo partly drawn)	-88*
Cc1ccc(CN2CCC3O[C@@H](COc4cccnc4)CCC32)o1 (stereo partly drawn)	72
CNC(=O)C[C@@H]1C[C@@H]2CN(Cc3ccncc3)C[C@H]2O1	-48
SMILES	Tgondii IFNg
Cc1nnc2ccc(-c3cccc(C(F)(F)F)c3)nn12	-80*
c1ccc(CN2C[C@@H]3CN(CC4CC4)C[C@H]3C2)nc1	67
C[C@]12CC[C@H](O)C[C@H]1CC[C@@H]1[C@@H]2CC[C@]2(C)[C@@H](C3=CC(=O)OC3)CC[C@]12O	-85*
Cc1cc(CN2C[C@H]3COC[C@H](CC(=O)N(C)C)[C@@H]3C2)no1	6
CCc1ccc(CN2CCC3(CCNCC3)C2)nc1	38
Cc1cnc(N2CCN3C[C@H](Oc4cncnc4)C[C@@H]3C2)nc1	10
CCCCOC(=O)c1ccc(NC(=O)c2cc3cccnc3n(Cc3ccccc3)c2=O)cc1	-42
